For some assays here: Results with a measured potency or affinity are listed apart. The source made the active and inactive calls. Unless noted, the rule behind the calls is not given here.
Experiments:
[1] = antimalarial activity against Dd2 strain (AID 2302;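 active = growth inhibition above 50% at the single 2 µM test dose, taken to imply half-maximal potency below 2 µM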;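 note: 0% = DMSO untreated growth and 100% = chloroquine plus artemisinin killed control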); settings: P. falciparum Dd2 in RBCs, LDH growth readout, 72 h; at 2 µM; hits give high values
[2] = HepG2 cytotoxicity, primary screen, cytotoxicity control for P. falciparum antimalarial project, cell-based, ATP luminescence (AID 2303;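 active = inhibition above 50%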;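 note: 0% = DMSO wells and 100% = digitonin-killed cells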); settings: HepG2 viability, 24-48 h, at 10 µM, hits give high values
[3] = molecular target: L-lactate dehydrogenase (Plasmodium falciparum (isolate CDC / Honduras)) (UniProt Q27743); experiment: PfLDH activity inhibition – cell lysate, 3D7 strain, counter-screen for P. falciparum growth inhibition project (AID 2304);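 note: 0% = vehicle and 100% = reference inhibitor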; settings: P. falciparum 3D7 crude extract, LDH APAD/NBT absorbance; at 2 µM; hits give high values
Chain of L-lactate dehydrogenase (Plasmodium falciparum (isolate CDC / Honduras)) (Q27743 whole entry, looked up): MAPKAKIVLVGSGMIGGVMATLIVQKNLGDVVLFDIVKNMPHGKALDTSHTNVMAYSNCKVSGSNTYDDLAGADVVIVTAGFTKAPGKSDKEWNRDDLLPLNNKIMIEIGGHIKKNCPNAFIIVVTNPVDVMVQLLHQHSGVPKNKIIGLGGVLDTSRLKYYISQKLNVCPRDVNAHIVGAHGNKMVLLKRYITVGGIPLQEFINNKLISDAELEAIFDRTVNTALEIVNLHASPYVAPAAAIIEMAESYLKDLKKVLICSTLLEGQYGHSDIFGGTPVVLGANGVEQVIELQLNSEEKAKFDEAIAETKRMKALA

[4] = inhibition of 3D7 malaria parasite growth – strain 3D7 (AID 2306);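 note: 0% = DMSO wells and 100% = chloroquine plus artemisinin control wells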; settings: P. falciparum 3D7 erythrocytic growth, LDH absorbance, 72 h; at 2 µM; hits give high values
[5] = molecular target: Calcium-dependent protein kinase 1 (Plasmodium falciparum (isolate 3D7)) (UniProt P62344); experiment: PfCDPK1 kinase inhibitors, biochemical, TCAMS library (AID 1159585; cut-off not given, nearly all actives have IC50 up to about 0.98 µM;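 note: inhibitors leave more ATP so luminescence rises with inhibition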); settings: recombinant PfCDPK1, Kinase-Glo ATP depletion luminescence
Chain of Calcium-dependent protein kinase 1 (Plasmodium falciparum (isolate 3D7)) (P62344 whole entry, looked up): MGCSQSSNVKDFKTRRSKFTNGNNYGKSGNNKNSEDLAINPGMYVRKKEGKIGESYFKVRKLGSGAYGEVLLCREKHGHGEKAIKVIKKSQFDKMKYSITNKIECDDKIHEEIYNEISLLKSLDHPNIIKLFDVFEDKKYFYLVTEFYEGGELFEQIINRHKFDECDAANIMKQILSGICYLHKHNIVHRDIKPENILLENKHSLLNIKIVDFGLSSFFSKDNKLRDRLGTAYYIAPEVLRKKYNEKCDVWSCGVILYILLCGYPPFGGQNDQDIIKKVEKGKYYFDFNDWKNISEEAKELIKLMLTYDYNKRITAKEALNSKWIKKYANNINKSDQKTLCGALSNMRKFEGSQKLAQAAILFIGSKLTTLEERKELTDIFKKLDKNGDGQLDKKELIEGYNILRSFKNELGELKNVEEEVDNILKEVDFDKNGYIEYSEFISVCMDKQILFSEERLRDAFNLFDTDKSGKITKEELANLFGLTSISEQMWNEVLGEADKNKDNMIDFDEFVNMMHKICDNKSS

[6] = molecular target: Plasmodium falciparum protein kinase 6 (PK6, PF3D7_1337100) (UniProt Q8IDW1); experiment: PfPK6 kinase inhibitors, biochemical, TCAMS library (AID 1159586); settings: recombinant PfPK6, Kinase-Glo ATP depletion luminescence
Chain of Plasmodium falciparum protein kinase 6 (PK6, PF3D7_1337100) (Q8IDW1 1-305): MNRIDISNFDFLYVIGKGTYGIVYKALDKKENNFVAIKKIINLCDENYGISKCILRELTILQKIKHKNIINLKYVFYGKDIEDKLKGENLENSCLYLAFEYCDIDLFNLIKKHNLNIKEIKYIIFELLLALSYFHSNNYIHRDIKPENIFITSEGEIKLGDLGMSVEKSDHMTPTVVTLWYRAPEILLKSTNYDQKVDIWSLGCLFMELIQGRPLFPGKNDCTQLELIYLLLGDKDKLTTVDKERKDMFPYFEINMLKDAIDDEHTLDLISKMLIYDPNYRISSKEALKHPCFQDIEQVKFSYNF

[7] = molecular target: Protein kinase 7 (PK7), Plasmodium falciparum 3D7 (PF3D7_0213400) (UniProt Q7YTF7); experiment: inhibition of Plasmodium PK7 catalytic activity – biochemical, TCAMS antimalarial set, Kinase-Glo luminescence (AID 1159587); settings: recombinant PfPK7, Kinase-Glo ATP depletion luminescence
Chain of Protein kinase 7 (PK7), Plasmodium falciparum 3D7 (PF3D7_0213400) (Q7YTF7 1-343): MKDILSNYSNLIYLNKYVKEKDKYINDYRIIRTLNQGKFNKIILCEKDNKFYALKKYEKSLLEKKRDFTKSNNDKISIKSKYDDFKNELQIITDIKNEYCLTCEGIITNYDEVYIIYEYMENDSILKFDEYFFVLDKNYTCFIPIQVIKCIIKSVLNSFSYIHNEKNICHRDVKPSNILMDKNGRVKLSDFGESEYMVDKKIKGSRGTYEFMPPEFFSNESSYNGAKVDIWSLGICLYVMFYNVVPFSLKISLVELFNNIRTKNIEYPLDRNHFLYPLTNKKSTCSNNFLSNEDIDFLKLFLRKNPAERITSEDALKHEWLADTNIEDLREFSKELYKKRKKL

[8] = molecular target: Calcium-dependent protein kinase 4 (Plasmodium falciparum (isolate 3D7)) (UniProt Q8IBS5); experiment: PfCDPK4 kinase inhibitors, biochemical, TCAMS library (AID 1159588; cut-off not given, nearly all actives have IC50 up to about 0.91 µM); settings: recombinant PfCDPK4, Kinase-Glo ATP depletion luminescence
Chain of Calcium-dependent protein kinase 4 (Plasmodium falciparum (isolate 3D7)) (Q8IBS5 whole entry, looked up): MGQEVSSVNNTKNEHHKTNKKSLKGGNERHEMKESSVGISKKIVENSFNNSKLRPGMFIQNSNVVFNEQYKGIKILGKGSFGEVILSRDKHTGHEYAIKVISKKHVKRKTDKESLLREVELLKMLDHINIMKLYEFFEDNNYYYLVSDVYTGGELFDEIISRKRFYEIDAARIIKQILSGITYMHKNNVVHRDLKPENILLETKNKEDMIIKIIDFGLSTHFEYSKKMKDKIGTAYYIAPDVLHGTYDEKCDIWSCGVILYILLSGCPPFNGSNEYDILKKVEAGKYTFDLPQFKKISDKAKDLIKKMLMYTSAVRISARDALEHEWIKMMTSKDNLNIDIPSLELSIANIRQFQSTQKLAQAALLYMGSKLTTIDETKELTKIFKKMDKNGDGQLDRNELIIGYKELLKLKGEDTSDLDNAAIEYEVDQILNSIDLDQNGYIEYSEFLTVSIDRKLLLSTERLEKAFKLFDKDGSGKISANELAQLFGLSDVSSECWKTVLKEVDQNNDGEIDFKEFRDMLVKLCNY

Cc1ccc2cc(NC(=O)c3cccc(C(=O)Nc4ccc5nc(C)ccc5c4)n3)ccc2n1
active: growth inhibition [4] 92%
inactive: growth inhibition [1] 23% | inhibition [2] 21% | inhibition [3] 4% | outcome [5] | outcome [6] | outcome [7] | outcome [8]

CCCc1cc(NC2CCN(C)CC2)nc(Nc2cccc(OC)c2)n1
inactive: growth inhibition [1] 28% | inhibition [2] 31% | inhibition [3] -3% | outcome [5] | outcome [6] | outcome [7] | outcome [8]
active: growth inhibition [4] 100%

O=C(NCC1CCC(C(=O)O)CC1)c1ccc(/C=C/C(=O)N2CCc3ccccc3C2c2ccc3c(c2)OCO3)cc1 (stereo not given)
inactive: growth inhibition [1] 17% | inhibition [3] 2% | outcome [5] | outcome [6] | outcome [7] | outcome [8]
active: inhibition [2] 66% | growth inhibition [4] 91%

COc1cc(OC)cc(-c2nnc(Sc3ccc(C#N)c([N+](=O)[O-])c3)n2C)c1
inactive: inhibition [2] 1% | inhibition [3] 3% | outcome [5] | outcome [6] | outcome [7] | outcome [8]
active: growth inhibition [1] 77% | growth inhibition [4] 95%

NC(=O)c1ccccc1OCC(=O)Nc1cccc(-c2ccc(-c3nc4ccc(C(F)(F)F)cc4[nH]3)cc2)c1
inactive: growth inhibition [1] 17% | inhibition [3] -2% | outcome [5] | outcome [6] | outcome [7] | outcome [8]
active: inhibition [2] 58% | growth inhibition [4] 92%

COc1cc(Nc2nccc(N3CCC(NC(=O)C(C)c4ccc(Cl)cc4)C3)n2)cc(OC)c1OC (stereo not given)
active: growth inhibition [1] 90% | growth inhibition [4] 97%
inactive: inhibition [2] 2% | inhibition [3] -7% | outcome [5] | outcome [6] | outcome [7] | outcome [8]

COC(=O)c1cccc(NC(=O)NCCNc2ccnc(Nc3ccc(F)cc3)n2)c1
inactive: growth inhibition [1] 5% | inhibition [2] 10% | inhibition [3] -6% | outcome [5] | outcome [6] | outcome [7] | outcome [8]
active: growth inhibition [4] 93%

CCOc1ccc(C2CCN(CCN3CCC(NC(=O)c4ccc(-c5ccc(C(F)(F)F)cc5)cc4)CC3)CC2)c(OCC2CC2)c1
inactive: inhibition [2] 13% | inhibition [3] -9% | outcome [5] | outcome [6] | outcome [7] | outcome [8]
active: growth inhibition [1] 65% | growth inhibition [4] 99%

CNCCNCc1cccc(-c2ccc(-c3nc4c(C)cccc4[nH]3)cc2)c1
inactive: growth inhibition [1] 21% | inhibition [2] 17% | inhibition [3] -1% | outcome [5] | outcome [6] | outcome [7] | outcome [8]
active: growth inhibition [4] 98%

CCCCNC(=O)c1cc(CNC2CCCCC2)ccc1-c1cccc(CNCc2ccc(-c3ccccc3)cc2)c1
inactive: inhibition [3] 0% | outcome [5] | outcome [6] | outcome [7] | outcome [8]
active: growth inhibition [1] 85% | inhibition [2] 100% | growth inhibition [4] 100%

CN1CCC(NCc2cccc(-c3ccc(S(=O)(=O)NCCc4ccccn4)c(F)c3)c2)CC1
active: growth inhibition [4] 98%
inactive: growth inhibition [1] 26% | inhibition [2] 11% | inhibition [3] 7% | outcome [5] | outcome [6] | outcome [7] | outcome [8]

CC(C)(C)c1ccc(S(=O)(=O)Nc2ccccc2N2CCOCC2)cc1
active: growth inhibition [1] 60% | growth inhibition [4] 90%
inactive: inhibition [2] 11% | inhibition [3] 1% | outcome [5] | outcome [6] | outcome [7] | outcome [8]

O=C(NC(NC(=S)Nc1ccc([N+](=O)[O-])cc1)C(Cl)(Cl)Cl)c1cccc(Cl)c1 (stereo not given)
inactive: inhibition [2] 24% | inhibition [3] 0% | outcome [5] | outcome [6] | outcome [7] | outcome [8]
active: growth inhibition [1] 100% | growth inhibition [4] 97%

CCN(CC)Cc1cc(Nc2c3ccc(Cl)cc3nc3cccc(OC)c23)ccc1O
inactive: inhibition [2] 8% | inhibition [3] -3% | outcome [5] | outcome [6] | outcome [7] | outcome [8]
active: growth inhibition [1] 98% | growth inhibition [4] 101%

Cc1cc(N(C)CCCN(C)C)nc(Nc2ccc(Cl)cc2)n1
inactive: inhibition [2] 7% | inhibition [3] 5% | outcome [5] | outcome [6] | outcome [7] | outcome [8]
active: growth inhibition [1] 79% | growth inhibition [4] 101%

O=C(C=Cc1cn(-c2ccccc2)nc1-c1ccccc1)N1CCN(c2ccncc2)CC1
active: growth inhibition [4] 90%
inactive: growth inhibition [1] 20% | inhibition [2] 11% | inhibition [3] 2% | outcome [5] | outcome [6] | outcome [7] | outcome [8]

CC(C)c1ccc(CN2CCC(CNC(=O)c3cc(-c4cccc(Cl)c4)cs3)C2)cc1 (stereo not given)
active: growth inhibition [4] 99%
inactive: growth inhibition [1] 43% | inhibition [2] 42% | inhibition [3] 1% | outcome [5] | outcome [6] | outcome [7] | outcome [8]

CC(C)NCc1ccc(-c2ccc(NS(=O)(=O)c3cccc4cccnc34)cc2)cc1
active: growth inhibition [4] 90%
inactive: growth inhibition [1] 45% | inhibition [2] 27% | inhibition [3] -4% | outcome [5] | outcome [6] | outcome [7] | outcome [8]

Cc1noc(C)c1-c1ccc(C(=C2CCCCCC2)c2ccc(O)cc2)cc1
inactive: inhibition [2] -7% | inhibition [3] 7% | outcome [5] | outcome [6] | outcome [7] | outcome [8]
active: growth inhibition [1] 96% | growth inhibition [4] 100%

CC(C)COc1ccc(Cl)cc1Cc1ccc(-c2nc3ccc(CCN(C)C)cc3[nH]2)o1
inactive: growth inhibition [1] 7% | inhibition [2] 10% | inhibition [3] 3% | outcome [5] | outcome [6] | outcome [7] | outcome [8]
active: growth inhibition [4] 92%

CN(C)CCNC(=O)c1csc(Nc2ccc(Cl)c(Cl)c2)n1
inactive: inhibition [2] 4% | inhibition [3] -3% | outcome [5] | outcome [6] | outcome [7] | outcome [8]
active: growth inhibition [1] 100% | growth inhibition [4] 100%

COc1ccc(C2CC(=O)C3=C(C2)NC(C)=C(C(=O)OC2CCCC2)C3c2cccc(O)c2)cc1 (stereo not given)
inactive: inhibition [2] -6% | inhibition [3] -2% | outcome [5] | outcome [6] | outcome [7] | outcome [8]
active: growth inhibition [1] 83% | growth inhibition [4] 88%

Cc1cccc2[nH]c(-c3ccc(-c4ccc(NC(=O)Nc5ccc(Cl)cc5)cc4)s3)nc12
inactive: inhibition [3] 7% | outcome [5] | outcome [6] | outcome [7] | outcome [8]
active: growth inhibition [1] 100% | inhibition [2] 78% | growth inhibition [4] 101%

CCOC(=O)C(CO)NC(=O)c1ccc([N+](=O)[O-])o1 (stereo not given)
active: growth inhibition [4] 96%
inactive: growth inhibition [1] 2% | inhibition [2] -5% | inhibition [3] 8% | outcome [5] | outcome [6] | outcome [7] | outcome [8]

CN(c1ccc(NC(=O)Nc2cc(C(F)(F)F)ccc2F)cc1)c1ccnc(NCCN2CCCC2)n1
inactive: growth inhibition [1] 1% | inhibition [3] -2% | outcome [5] | outcome [6] | outcome [7] | outcome [8]
active: inhibition [2] 94% | growth inhibition [4] 93%

CCN(CC)C(=O)C1CCN(C(C(=O)N2CCN(CC(=O)N3CCCC3)CC2)c2cc3ccccc3o2)CC1 (stereo not given)
inactive: growth inhibition [1] 4% | inhibition [2] -11% | inhibition [3] -7% | outcome [5] | outcome [6] | outcome [7] | outcome [8]
active: growth inhibition [4] 98%

Cc1cccc2[nH]c(-c3cccc(-c4cccc(CNCCNC(=O)c5ccnn5C)c4)c3)nc12
active: growth inhibition [1] 71% | growth inhibition [4] 100%
inactive: inhibition [2] 26% | inhibition [3] -3% | outcome [5] | outcome [6] | outcome [7] | outcome [8]

Cc1ccc(OC2CCN(c3ccc(C(=O)NC4CC4)cn3)CC2)cc1
inactive: inhibition [2] 11% | inhibition [3] 4% | outcome [5] | outcome [6] | outcome [7] | outcome [8]
active: growth inhibition [1] 75% | growth inhibition [4] 87%

Cc1ccc(Cn2nc(Cl)c(N3CCCNCC3)cc2=O)cc1NC(=O)Nc1ccc(-c2ccccc2)cc1
active: growth inhibition [1] 55% | inhibition [2] 90% | growth inhibition [4] 101%
inactive: inhibition [3] -1% | outcome [5] | outcome [6] | outcome [7] | outcome [8]

COCCNCc1ccc(-c2ccccc2CNC2CCN(Cc3ccccc3)CC2)cc1
active: growth inhibition [4] 97%
inactive: growth inhibition [1] 28% | inhibition [2] 17% | inhibition [3] -1% | outcome [5] | outcome [6] | outcome [7] | outcome [8]

Cc1ccc(NC(=O)c2ccc3ncccc3c2)cc1OC1CCN(Cc2ccc(F)cc2)C1 (stereo not given)
inactive: growth inhibition [1] 28% | inhibition [2] 11% | inhibition [3] 3% | outcome [5] | outcome [6] | outcome [7] | outcome [8]
active: growth inhibition [4] 83%

CC(C)c1ccc(Nc2nc(NCCc3cnc[nH]3)nc(NCc3ccccc3)n2)cc1
active: growth inhibition [4] 98%
inactive: growth inhibition [1] 2% | inhibition [2] 1% | inhibition [3] -2% | outcome [5] | outcome [6] | outcome [7] | outcome [8]

CC(C)(C)n1nnnc1C(c1cccnc1)N(Cc1ccccc1)Cc1ccc(Cl)cc1 (stereo not given)
active: growth inhibition [4] 96%
inactive: growth inhibition [1] 17% | inhibition [2] 0% | inhibition [3] -1% | outcome [5] | outcome [6] | outcome [7] | outcome [8]

Cc1ccc(NC(C)C(=O)Nc2ccc(C#N)cc2)cc1S(=O)(=O)N1CCCCC1 (stereo not given)
inactive: inhibition [2] 11% | inhibition [3] 1% | outcome [5] | outcome [6] | outcome [7] | outcome [8]
active: growth inhibition [1] 92% | growth inhibition [4] 92%

Cc1ccc(-c2cc(C(=O)Nc3ccc(S(=O)(=O)N(C)Cc4ccccc4)cc3)[nH]n2)c(O)c1
active: growth inhibition [1] 67% | growth inhibition [4] 99%
inactive: inhibition [2] 34% | inhibition [3] -1% | outcome [5] | outcome [6] | outcome [7] | outcome [8]

COc1ccc(CC(Cc2ccc(OC)cc2)NCC(O)c2cccc(Cl)c2)cc1 (stereo not given)
inactive: inhibition [2] 11% | inhibition [3] -4% | outcome [5] | outcome [6] | outcome [7] | outcome [8]
active: growth inhibition [1] 98% | growth inhibition [4] 100%

O=C(Nc1ccc(Cn2ncc(N3CCCNCC3)c(Cl)c2=O)cc1)Nc1cc(Cl)cc(Cl)c1
active: growth inhibition [4] 91%
inactive: growth inhibition [1] 17% | inhibition [2] 3% | inhibition [3] 3% | outcome [5] | outcome [6] | outcome [7] | outcome [8]

CNc1ccc(CNCc2cccc(-c3ccc(-c4nc5ccccc5[nH]4)cc3)c2)cc1
active: growth inhibition [1] 80% | growth inhibition [4] 102%
inactive: inhibition [2] 18% | inhibition [3] -5% | outcome [5] | outcome [6] | outcome [7] | outcome [8]

NOCCCCOc1ccc(Br)cc1
inactive: growth inhibition [1] -1% | inhibition [2] 0% | inhibition [3] -2% | outcome [5] | outcome [6] | outcome [7] | outcome [8]
active: growth inhibition [4] 99%

CCCCCCn1c(Sc2ccc(C#N)c([N+](=O)[O-])c2)nnc1-c1cc(OC)cc(OC)c1
inactive: growth inhibition [1] 41% | inhibition [2] 35% | inhibition [3] -5% | outcome [5] | outcome [6] | outcome [7] | outcome [8]
active: growth inhibition [4] 95%

From PubChem BioAssay
